FLuc modulator = inhibits or activates purified firefly luciferase, miR-21 counter-screen; purified FLuc, Km substrates, luminescence inhibition; actives 6.9% (n = 360,000); AID 588342; P08659; Potency, µM (doses to about 57.5 µM), for the others: top-dose activity change, negative = inhibition, hits mostly inhibitors;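 note: plate controls were vehicle for no effect and reference inhibitor for full effect; nearly all actives have a fitted effect of over 55% in size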
Target sequence (P08659 whole entry, looked up): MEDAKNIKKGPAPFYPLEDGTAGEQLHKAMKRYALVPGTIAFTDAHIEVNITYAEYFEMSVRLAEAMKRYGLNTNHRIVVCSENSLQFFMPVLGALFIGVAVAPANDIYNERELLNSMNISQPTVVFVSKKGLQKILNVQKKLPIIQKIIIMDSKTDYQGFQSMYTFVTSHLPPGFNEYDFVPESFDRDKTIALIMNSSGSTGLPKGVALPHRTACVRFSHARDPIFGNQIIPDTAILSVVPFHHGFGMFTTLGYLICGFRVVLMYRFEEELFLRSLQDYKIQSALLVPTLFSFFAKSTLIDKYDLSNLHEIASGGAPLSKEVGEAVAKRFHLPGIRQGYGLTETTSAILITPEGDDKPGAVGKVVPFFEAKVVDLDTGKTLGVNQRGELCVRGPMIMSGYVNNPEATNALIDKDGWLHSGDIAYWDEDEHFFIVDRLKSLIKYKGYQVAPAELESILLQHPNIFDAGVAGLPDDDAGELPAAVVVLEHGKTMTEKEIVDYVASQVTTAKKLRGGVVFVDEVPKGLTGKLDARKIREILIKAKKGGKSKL
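Biochemical qHTS of compounds, final roughly 60 µM downward over six points, against 10 nM purified firefly luciferase using Km concentrations of substrates (10 uM D-luciferin, 10 uM ATP) in Tris acetate pH 7.5 buffer; luminescence output.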
NPC1 prom act = activates the NPC1 promoter | Potency, µM (series often up to 9.22 µM), inactives show at the top dose activation, usual class: activators | AID 485313 | Huh7 NPC1 promoter luciferase reporter, 24 h | actives 2.4% (n = 320,000); note: % of control where 0% means no effect; nearly all actives have a fitted effect of over 60% in size
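Huh7 cells stably carrying NPC1 promoter–luciferase, plated in Opti-MEM with 10% FBS for 2 h, were exposed to compound in DMSO for 24 h at 37 °C; luciferase reagent was added for 10 min and luminescence read.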
Rab9 prom act = Rab9 promoter activation; Huh7 Rab9 promoter-luciferase reporter, luminescence, 24 h; Potency, µM (doses to about 9.22 µM), for inactives: at the highest dose activation, negative = inhibition, hits mostly activators; actives 2.8% (n = 320,000); note: % of control where 0% means no effect; nearly all actives have a fitted effect of over 60% in size
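Quantitative HTS format; Huh7 Rab9-luciferase reporter cells (1500/well) receive compound 2 h post-plating, incubate 24 h at 37 °C, then get luciferase reagent for 10 min before luminescence reading.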
ELG1 genotox = genotoxicity induction in ELG1-luciferase HEK293T cells; actives 1.3% (n = 330,000); Potency, µM (highest dose often 46 µM), inactives show top-dose activity change, positive = activation, usual class: activators; HEK293T ELG1-luciferase reporter, luminescence, 16 h; note: % of control where 0% means no effect; nearly all actives have a fitted effect of over 60% in size
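Cells (2,000/well) expressing the ELG1-luciferase fusion are dosed by pin tool and kept 16 hr at 37 °C, 5% CO2. Signal comes from ONE-Glo luciferase reagent after 30 min at room temperature.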
SMN2 splice up = SMN2 splice variant enhancement; HEK293 SMN2-luciferase splicing reporter, luminescence, 30-36 h; Potency, µM (titrated, usually from 46.1 µM), without a hit: top-dose activity change, positive = activation, actives largely listed as activators; actives 2.8% (n = 210,000); AID 1458; note: % of control where 0% means no effect; nearly all actives have a fitted effect of over 55% in size
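HEK293 cells carry an SMN2 minigene-luciferase reporter in which exon 7 inclusion puts luciferase in frame. Cells were seeded at 2000 cells/well, attached for 10-12 hours, then exposed to compounds for 30-36 hours at 37C before ONE-Glo luminescence.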
An asterisk follows results filed as active; ? = inconclusive; . = no result shown; [ ] = dose if it differs, or a comment. Shown are actives, neighbours in structure and some others; about 7.4% of the full set was active somewhere. Calls come from the whole dose curve; as a rule, active = well fitted curve in the direction sought with a large enough effect; inconclusive = small, poorly fitted or top-dose-only effect, or another doubt; inactive = no such curve, though single readings can be large; an effect the other way counts as inactive or inconclusive. Potency is the fitted concentration of half-maximal effect.

SMILES	FLuc modulator	NPC1 prom act	Rab9 prom act	ELG1 genotox	SMN2 splice up
O=C(O)c1ccncc1.O=C(O)c1ccncc1.[Cl][Pt]([Cl])([Cl])[Cl]	.	.	.	.	-8.0%[9.22 µM]
O=C1N(c2ccccc2)C[C@@H]2C[C@@H](c3cccs3)N3CCC[C@@]123	-4.6%	-22.8%	-31.9%	-6.8%	22.4µM*
CC(C)(C)c1ccc(/C=N/Nc2ccc(C(=O)O)cc2)cc1	0.19µM*	-18.8%	-15.7%	?	-90.6%[1.84 µM]
CN(C)c1ccc(C(CNC(=O)Cc2cccc3ccccc23)N(C)C)cc1 (centres undefined)	0.7%	0.7%	-6.0%	-1.7%	.
CC1=C(c2ccc(C)cc2)S(=O)(=O)N(Cc2ccc(C(=O)Nc3ccc(F)cc3C)cc2)C1=O	-5.2%	.	.	.	.
COc1cc(C(=O)Nc2ccc(N(C)C)cc2)c([N+](=O)[O-])cc1OC	4.78µM*	8.8%	-3.9%	?	-3.1%
CCOC(=O)C1=CC2(CC)CCCN3CCc4c(n1c1ccccc41)C32 (centres undefined)	.	.	.	.	-2.4%
Cc1ccc2oc(-c3cccc(NC(=O)Cc4ccc(Cl)cc4)c3)nc2c1	1.4%	.	.	.	-5.5%
CN(C)S(=O)(=O)c1ccc(C(=O)NCCSc2ccccc2)cc1	?	?	?	10.3µM*	18.4%
Clc1nc2c(ccc3ccccc32)[nH]1	?	?	?	10.8%	.
CCOc1cccc(C(=O)N/N=C/c2ccoc2)c1	13.5µM*	-3.7%	0.7%	?	.
CC(=O)Nc1ccc(NCc2cccs2)cc1	-11.9%	12.3%	20.5%	6.1%	.
Oc1ccccc1-c1cc(-c2ccccc2Cl)[nH]n1	0.675µM*	.	.	.	3.55µM*
O=C(NCCc1ccc(F)cc1)Nc1ccc2c(c1)OCO2	?	?	2.82µM*	13.5%	.
Cc1ccccc1-c1nc2sc(C)c(C)c2c(=O)o1	7.57µM*	-2.4%	-1.0%	3.5%	.
O=C(Nc1ccc(NC(=O)C23CC4CC(CC(C4)C2)C3)cn1)c1ccco1	6.01µM*	1µM*	21.8%	2.31µM*	31.5%
O=C(N/N=C/c1ccccc1)C(=O)N/N=C/c1ccccc1	-2.4%	-5.9%	-1.0%	4.0%	.
COc1ccc(C(CC(=O)Nc2nccs2)n2cccc2)cc1 (centres undefined)	6.01µM*	2.82µM*	3.16µM*	12.4%	10µM*
CN(CC(=O)Nc1ccc(F)cc1)C(=O)COC(=O)c1cccc(N(C)C)c1	?	2.24µM*	1.41µM*	?	.
O=C(c1sc2cc(Cl)ccc2c1Cl)N1CCN(CCc2ccccn2)CC1	-10.8%	-1.3%	-2.5%	-4.9%	.
Cc1nc(C)c(-c2csc(Nc3ccc(F)cc3)n2)s1	?	11.7%	?	23.1%	-18.8%
COc1ccc(CNC(=O)Nc2cccc(Cl)c2)cc1	?	2.51µM*	?	?	.
O=C(O)CCCC(=O)N1N=C(c2ccccc2)CC1c1ccc2c(c1)OCO2 (centres undefined)	-2.8%	0.9%	4.1%	-0.3%	.
c1ccc(-c2csc(Nc3cccnc3)n2)nc1	19µM*	?	?	?	?
Cc1cccc(N(CC(=O)NC2CCCCC2)C(=O)CCC(=O)Nc2nccs2)c1	-1.0%	0.2%	5.0%	-0.7%	.
SMILES	FLuc modulator	NPC1 prom act	Rab9 prom act	ELG1 genotox	SMN2 splice up
N#C/C(=C\Nc1ccc2c(c1)OCCO2)c1nc2ccccc2[nH]1	15.1µM*	?	?	-1.6%	-29.4%
COc1cc2ccccc2cc1C(=O)Nc1cc(C)ccn1	12µM*	?	3.16µM*	?	.
C=C1SC(=Nc2ccccc2Cl)N(C(=O)c2sc3ccccc3c2Cl)C12CCCCC2	21.3µM*	10.1%	22.8%	5.9%	.
CC1(C)CC(=O)C(N=Nc2ccc(-c3ccccc3)cc2)=C(O)C1	2.13µM*	5.4%	14.9%	?	18.3%
N/C(=N\OC(=O)c1ccc(Cl)cc1[N+](=O)[O-])c1ccccn1	3.38µM*	?	?	20.6µM*	.
O=C(O)c1ccc(/C=N/Nc2ncc(C(F)(F)F)cc2Cl)cc1	?	16.9%	19.0%	6.0%	.
COc1ccc(OCC(=O)N2CCN(C(=O)c3cccc(F)c3)CC2)cc1	0.8%	0.4%	-0.9%	0.9%	19.1%
COc1ccc(-c2cc3ccccc3s2)cc1[C@H]1[C@H]2C=CC[C@@H](C)[C@@H]2C(=O)N1Cc1ccccc1	1.35µM*	3.16µM*	2.82µM*	?	.
CSc1ccc(CCNC(=O)c2ccc3c(c2)nc2n3CCC(C)C2)cc1 (centres undefined)	-19.7%	.	.	.	.

Compound activity: PubChem, National Center for Advancing Translational Sciences (NCATS)
